Compound activity from PubChem.
In the library only some 15% were active in any assay of this set; here they are far more common.
DT40 TDP1 CPT = DT40-hTDP1 cell growth loss with CPT | AID 686979 | chicken DT40 Tdp1-/-;hTDP1 cells + 20 nM CPT, ATP luminescence, 48 h | Potency, µM (doses to about 46.2 µM), without a hit: at the highest dose activity change, negative = growth inhibition, hits mostly inhibitors | actives 12% (n = 420,000); also: nearly all actives have a fitted effect of over 55% in size
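Chicken DT40 Tdp1-/- cells complemented with human TDP1, 400 cells/well, exposed to compounds plus 20 nM camptothecin for at least 48 h at 37 C; viability read as ATP content by CellTiter-Glo luminescence.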
ELG1 repair inh = ELG1-dependent DNA repair inhibition. actives 2.3% (n = 330,000). Potency, µM (doses to about 46.1 µM), for inactives: top-dose activity change, negative = inhibition, most hits filed as inhibitors. HEK293T ELG1-luciferase reporter, luminescence, 16 h; DNA damage induced by 5-fluorouridine. AID 504467; also: nearly all actives have a fitted effect of over 55% in size
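DMSO vehicle served as the neutral condition. Each well held 2,000 cells given 5-fluorouridine plus compound; after 16 hr at 37 °C/5% CO2, ONE-Glo was added and luciferase measured 30 min later.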
Gal4-VP16 FLuc = counter-screen for ROR gamma inhibitors: Gal4-VP16 reporter; actives 3.5% (n = 310,000); Potency, µM (highest dose often 53.6 µM), without a hit: top-dose activity, negative = inhibition, hits mostly inhibitors; Drosophila S2 Gal4-VP16 UAS-luciferase, luminescence, 20 h;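 also: Gal4-VP16 expression switched on by copper sulfate through the metallothionein promoter; nearly all actives have a fitted effect of over 50% in size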
TDP1 cell noCPT = qHTS for Inhibitors of human tyrosyl-DNA phosphodiesterase 1 (TDP1): qHTS in cells in absence of CPT. DT40 Tdp1-/- hTDP1 cells, no CPT, ATP luminescence, 48 h. Potency, µM (titrated, usually from 46.2 µM), for the others: top-dose activity change, negative = growth inhibition, actives largely listed as inhibitors. actives 15% (n = 420,000). AID 686978, 2013; also: nearly all actives have a fitted effect of over 55% in size
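No-CPT arm: Tdp1-/-;hTDP1 DT40 cells (400/well) plus compounds, incubated ≥48 hr at 37 °C. Readout CellTiter-Glo luminescence.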
12-LOX inh = inhibitors of human 12S-lipoxygenase ALOX12 | purified 12hLO, xylenol orange hydroperoxide absorbance | Potency, µM (highest dose often 108 µM), inactives show at the top dose activity change, negative = inhibition, hits mostly inhibitors | actives 1.1% (n = 580,000) | P18054
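Purified human 12hLO at 150 nM in 25 mM Hepes, 0.01% Triton X-100, pH 7.0, preincubated 15 min at room temperature with compound. Reaction started with 40 uM arachidonic acid, 30 min at room temperature. Hydroperoxide measured by Fe-xylenol orange, 573/405 nm absorbance ratio.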
RORgamma inh = inhibitors of mouse ROR gamma transcriptional activity; Potency, µM (top dose mostly 53.6 µM), for the others: at the highest dose activity change, negative = inhibition, usual class: inhibitors; P51450; Drosophila S2 Gal4-RORgamma UAS-luciferase reporter, 20 h; actives 5.4% (n = 310,000); also: nearly all actives have a fitted effect of over 60% in size
Target sequence (P51450 whole entry, looked up, the tested form may be a part): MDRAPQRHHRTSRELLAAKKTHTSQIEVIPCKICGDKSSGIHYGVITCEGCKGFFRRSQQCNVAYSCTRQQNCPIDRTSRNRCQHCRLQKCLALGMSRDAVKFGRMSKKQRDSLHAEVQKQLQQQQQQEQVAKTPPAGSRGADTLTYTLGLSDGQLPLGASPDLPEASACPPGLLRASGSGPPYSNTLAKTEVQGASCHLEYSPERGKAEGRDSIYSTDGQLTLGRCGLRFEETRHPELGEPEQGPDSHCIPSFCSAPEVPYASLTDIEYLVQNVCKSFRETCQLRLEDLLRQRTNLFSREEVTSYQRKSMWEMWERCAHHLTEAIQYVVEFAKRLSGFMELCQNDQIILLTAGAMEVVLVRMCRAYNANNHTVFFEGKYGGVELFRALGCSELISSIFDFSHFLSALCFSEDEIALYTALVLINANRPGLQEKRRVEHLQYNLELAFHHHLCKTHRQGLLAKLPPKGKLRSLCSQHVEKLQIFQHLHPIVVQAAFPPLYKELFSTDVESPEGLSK
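Luciferase reporter read in Schneider cells carrying Gal4-RORγ (mouse) and UAS-Photinus luciferase; cells given compound 1 h before 700 uM copper sulfate induction, then incubated 20 h at ambient temperature.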
Starred values were filed as active, the others as inactive; u = inconclusive; x = not tested or not shown; [ ] = remark or other dose. Calls follow the shape of the dose curve; as a rule, active = well fitted curve in the direction sought with a large enough effect; inconclusive = small, poorly fitted or top-dose-only effect, or another doubt; inactive = no such curve, though single readings can be large; an effect the other way counts as inactive or inconclusive. % is scaled to controls: 0 for no effect and ±100 for the full control effect; potency is read from the fitted curve at half-maximal effect.

SMILES	DT40 TDP1 CPT	ELG1 repair inh	Gal4-VP16 FLuc	TDP1 cell noCPT	12-LOX inh	RORgamma inh
COc1ccc2nc(C)cc(SCC(=O)NNC(=O)COc3ccccc3)c2c1	u	-27%	-1%	u	8%	12%
CCN1CCC(N2CCC3(CC2)CN(c2ccncn2)CC3CO)CC1 (centres undefined)	x	x	x	x	67%	x
CN(C(=O)c1ccc(-c2nn(C)c(=O)c3ccccc23)cc1)c1ccccc1	u	u	-7%	16µM*	13%	-16%
O=C(c1occc1-c1ccccc1)N1CCN(S(=O)(=O)c2c(F)cccc2F)CC1	x	x	x	x	12%	x
CC(C)(C)c1cn(-c2ccccc2)c(=S)[nH]1	20%	3%	7.9µM*	-12%	u	7.1µM*
CNC(=O)CSc1ncnc2c1cnn2-c1ccccc1	20%	u	-4%	9%	-4%	41%
CNC(=S)NNC(=O)c1csc(C(C)C)c1	x	x	x	x	2%	x
CCOC(=O)c1sc(NCCCOC)nc1C(F)(F)F	x	x	x	x	9%	x
COc1ccccc1NC(=O)CN1C(=O)C(c2ccc(F)cc2)=NC12CCCCC2	u	x	x	23µM*	-3%	x
CC1(OC(=O)C2CCCC2)C(=O)C=C2C=C(c3ccsc3)N(Cc3ccccc3)C=C2C1=O (centres undefined)	u	1%	5%	18µM*	-17%	3%
C=CCn1c(C)cc(C(=O)CSc2nnc(NCc3ccccc3)s2)c1C	9.2µM*	26%	-8%	15µM*	1%	28%
COc1ccc(-c2nnc(CSc3nc4ccccc4c(=O)n3CC(C)C)o2)cc1OC	u	u	-1%	16µM*	3%	-21%
COC(=O)c1c(NC(=O)c2ccccc2C(=O)O)sc2c1CCC2	-12%	u	5%	-8%	49%	36%
COc1nc(NCCN2CCOCC2)nc(Nc2ccccc2)n1	27%	u	11%	8%	39%	22%
O=C(c1ccc2c(c1)N(Cc1cccc(Cl)c1)C(=O)c1ccccc1S2(=O)=O)N1CCCCC1	16µM*	x	x	u	u	x
Cc1cc(C)c2oc(C(=O)NCCc3nc(-c4ccccc4)no3)cc(=O)c2c1	x	x	x	x	27%	x
C#CCNC(=O)C1CCN(C(=O)C2CN(c3cccc(OC)c3)C(=O)N2)C1 (centres undefined)	x	x	x	x	60%	x
CCOc1ccc(CNC(=O)c2cccc(NC(=O)C3=C(C)OCCS3)c2)cc1	u	u	4%	u	0%	30%
C/C(CC(=O)Nc1ccc(N(C)C)cc1)=N\NC(=O)c1ccc(F)cc1	-22%	10%	u	16%	94%	1.8µM*
N/C(Cc1ccc([N+](=O)[O-])cc1)=N\OC(=O)c1cccc(Br)c1	15µM*	14%	-11%[10 µM]	u	-4%	-31%
CCOc1ccccc1CN1CCC2(CCN([S+](=O)([O-])c3cccs3)CC2)Oc2ccccc21	x	x	x	x	-12%	x
CC1=CC2=NC(=O)/C(=C\c3cccn3CCOc3ccc(C)c(C)c3)C(=N)N2O1	u	18µM*	u	u	6%	-44%
Cc1ccc(-c2nnc(Nc3ccc(F)cc3)c3ccccc23)cc1S(=O)(=O)N1CCN(C)CC1	u	x	x	u	7%	x
CCN1CCCC1CN(Cc1cc2c(C)cc(C)cc2[nH]c1=O)C(=O)NC1CCCCC1 (centres undefined)	23µM*	0%	9%	u	u	30%
COC(=O)c1ccccc1SC(CC(=O)c1ccccc1)c1ccc(F)cc1 (centres undefined)	18µM*	u	-8%	23µM*	-13%	10%
SMILES	DT40 TDP1 CPT	ELG1 repair inh	Gal4-VP16 FLuc	TDP1 cell noCPT	12-LOX inh	RORgamma inh
CCCCCCCCCCCCOC(=O)C[N+](C)(C)C	6%	-16%	0%	-13%	u	u
CCn1c2ccccc2c2cnc(N=CN(C)C)c(C#N)c21	u	u	0%	15µM*	-9%	-6%
COC(=O)c1c(C)[nH]c(C(=O)CSc2cc(F)ccc2F)c1C	x	x	x	x	42%	x
Cc1ccc(C)n1NC(=O)c1ccccc1Cl	-26%	-5%	7%	u	45µM*	5%
O=C(NC1CC1)C1CCN(C2CCN(C(=O)Cc3ccc4c(c3)OCO4)CC2)CC1	-19%	19%	-16%	-8%	6%	10µM*
CCOC(=O)c1c(NC(=O)CC2Sc3ccc(C(F)(F)F)cc3NC2=O)sc(C)c1C (centres undefined)	u	12%	-6%	u	-4%	-15%
CC(=O)c1ccc(OCc2cc(C(=O)N3CCCCC3c3cccnc3)no2)cc1 (centres undefined)	21µM*	u	u	18µM*	12%	35%
COc1ccc(CCNS(=O)(=O)c2ccc3c(c2)CC(C)N3C(C)=O)cc1OC (centres undefined)	-27%	u	-29%	u	22%[57.4 µM]	u
CCCOc1ccc(CNC(=S)NCc2ccc(OC(C)C)cc2)cc1	u	-7%	7.1µM*	18µM*	-5%	7.1µM*
COCCCNC(=O)N1CCCCCNC(=O)[C@@H]2CCCC[C@@H]21	x	x	x	x	34%	x
COc1ccccc1Nc1nc(-c2ccccc2)c(CC(=O)O)s1	-1%	x	x	-6%	-9%	x
COc1ccc(-n2cc(CNCc3cnc4ccccn34)c(-c3cccc(F)c3)n2)cc1	u	-1%	0%	u	-1%	-43%
COc1ccc2nc(NC(=S)NC(=O)c3ccco3)sc2c1	-5%	u	u	u	-10%	1.1µM*
COc1cccc(C(O)c2nc(-c3ccc(N(C)C)cc3)cs2)c1 (centres undefined)	23µM*	x	x	16µM*	-3%	x
Oc1ccccc1-c1nc(NC2CCCC2)c2ccccc2n1	2%	u	1%	-24%	0%	-36%
Cc1cc(NC(=O)CSc2nc3c(C)cccc3cc2C#N)no1	u	-7%	-9%	15µM*	-21%	-6%
O=C(CSc1ncnc2ccccc12)NCc1ccccc1	x	x	x	x	-12%	x
COc1cccc(C(=O)Nc2ncc3c(n2)CC(C)(C)CC3=O)c1	u	7%	4%	16µM*	u	6%
CN(C)CCC(=O)N1c2ccccc2Sc2ccc(C(F)(F)F)cc21	23µM*	4%	-7%	u	u	-27%
Cc1nc2c(c(C)nn2-c2ccccc2)c(C)c1CCC(=O)Nc1ccc(CN2CCCC2)cc1	16µM*	-1%	-19%	u	0%	-4%
CCOc1ccc(C(=O)N2CCCC3(C2)Nc2cccnc2NC3=NC2CCCC2)cc1 (centres undefined)	x	x	x	x	45%	x
